# Screens from PubChem BioAssay.
# Neddylation inh = inhibitors of cullin neddylation, primary screen, biochemical, TR-FRET, uHTS, NAE and Ubc12 | inhibition, % at 25 µM | 0.58% of 360,000 active | AID 651699, 2012; in the data active means inhibition above about 36%
# ARNT-TACC3 inh = disruptors of ARNT/TACC3 protein interaction, primary screen, biochemical, AlphaScreen, single concentration; Transforming acidic coiled-coil-containing protein 3 (Homo sapiens), Q9Y6A5; AlphaScreen His-ARNT PAS-B/GST-TACC3 binding, luminescence; TACC3 fragment carries E629A point mutation; 0.66% of 390,000 active; inhibition, % at 9.99 µM;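 active means mean inhibition of replicates at least 50% and at least half of replicates each reaching 50%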;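 further: 0% = complete ARNT plus TACC3 wells and 100% = ARNT alone without TACC3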
# sPLA2-III inh = human group III sPLA2 inhibitors, primary screen, biochemical, QFRET, BODIPY PC-A2 liposome substrate. Group 3 secretory phospholipase A2 (Homo sapiens), Q9NZ20. QFRET BODIPY PC-A2 liposome hydrolysis, fluorescence. inhibition, % at 12.2 µM. 0.56% of 370,000 active;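 active means inhibition above mean plus 3 SD of compounds lying within the high and low control bounds, cut at about 19% in these data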;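 further: 0% = median of test compound wells and 100% = no enzyme DMSO wells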
# Target sequence (Q9NZ20 whole entry, looked up): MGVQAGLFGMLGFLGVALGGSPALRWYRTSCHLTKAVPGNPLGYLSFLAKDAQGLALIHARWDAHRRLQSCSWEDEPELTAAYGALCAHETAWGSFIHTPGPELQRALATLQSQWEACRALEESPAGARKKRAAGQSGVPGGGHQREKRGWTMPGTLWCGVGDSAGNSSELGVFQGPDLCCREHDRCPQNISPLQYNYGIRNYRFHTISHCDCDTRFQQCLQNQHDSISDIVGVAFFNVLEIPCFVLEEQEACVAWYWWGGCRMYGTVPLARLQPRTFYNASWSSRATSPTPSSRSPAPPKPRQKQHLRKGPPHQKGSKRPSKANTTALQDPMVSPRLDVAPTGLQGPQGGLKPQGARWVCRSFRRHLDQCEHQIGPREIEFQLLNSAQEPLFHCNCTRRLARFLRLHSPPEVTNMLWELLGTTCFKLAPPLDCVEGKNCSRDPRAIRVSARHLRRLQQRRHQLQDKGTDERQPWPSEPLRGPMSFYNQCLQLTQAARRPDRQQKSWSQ
# DAGLB inhibitor = DAGLB lipase inhibitors, primary screen, biochemical, fluorescence, HTS | Diacylglycerol lipase-beta (Homo sapiens), Q8NCG7 | 0.059% of 340,000 active | HEK293T DAGLB membrane lysate, EnzChek fluorogenic substrate | inhibition, % at 5.17 µM; in the data active means inhibition above about 34%;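 further: 0% = enzyme with vehicle and 100% = wells lacking enzyme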
# NadD block = inhibitors of S. aureus NadD, primary screen, biochemical, colorimetric, uHTS; purified NadD enzyme, colorimetric absorbance read-out; inhibition, % at 20 µM; 0.78% of 360,000 active; in the data active means inhibition above about 26%
# NadD conf = inhibitors of S. aureus NadD, confirmation, biochemical, colorimetric, single concentration; shares compounds with NadD block; purified S. aureus NadD, colorimetric enzyme assay; inhibition, % at 20 µM; 13% of 2,000 active; AID 624309, 2012; in the data active means inhibition mostly above about 42%, no sharp cut-off; inactive means mostly below about 42%
# ARNT Alpha ctr-1 = AlphaScreen signal interference compounds, dose response, artefact control for ARNT-TACC3 interaction inhibitor project, biochemical, luminescence, cherry-pick | 50% of 1,200 active | His-ARNT PASB-GST AlphaScreen artifact counter-screen | shares compounds with ARNT-TACC3 inh | AC50, µM (series often up to 68 µM), without a hit: top-dose activity change, negative = signal decrease;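 active means every separate test run was called active for a drop in luminescence, with AC50 within twice the top valid dose, actives reach about 71 µM in these data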
# ARNT Alpha ctr-2 = AlphaScreen signal interference by compounds, dose response, artefact control for ARNT/TACC3 disruptor project, biochemical, dual-tagged ARNT, dry powder; shares compounds with ARNT-TACC3 inh; Dual-tagged His-ARNT PASB-GST AlphaScreen artifact counter-screen; AC50, µM; 70% of 45 active; AID 720564, 2013;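 active means luminescence drop, with half-maximal potency fitted within twice the sample's top valid dose, cut at about 70 µM in these data; inactive means the rest, including signal moving the wrong way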
# Neddyl conf = blockade of NEDD8 conjugation to cullin – biochemical, TR-FRET, single concentration, confirmation. shares compounds with Neddylation inh. TR-FRET cullin neddylation biochemical assay. calls only at 25 µM. 13% of 1,800 active; in the data active means inhibition above about 40%;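 further: neddylation substrate is the cullin 1 ring ligase complex with SKP2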
# Starred values were filed as active, the others as inactive; i = inactive; · = not tested or not shown; [ ] = dose if it differs, or a comment. Rows were chosen to be rich in hits. Some 2% of all compounds tested hit in one or more screens of this group.
SMILES,Neddylation inh,ARNT-TACC3 inh,sPLA2-III inh,DAGLB inhibitor,NadD block,NadD conf,others
CC(C)C[C@@H]1NC(=O)[C@H]2C[C@@H](C(=O)NCc3ccc(F)cc3)[C@@H](c3cccc(OCCO)c3)N2C1=O,·,-9,·,·,·,·,
COc1ccc(NC(=O)CSc2ccc3c4c(cccc24)C(=O)c2ccccc2-3)cc1,-10,-5,-1,-4,33*,2,
Cc1oc2ccc(NS(=O)(=O)c3ccc(C(C)(C)C)cc3)cc2c1C(=O)Nc1ccccc1,-2,1,-26,-1,33*,34,
COc1ccccc1C(=O)Nc1ccccc1N1CCCCC1,30,14*,-9,-10,3,·,ARNT Alpha ctr-1=5%
COc1ccc(C2CC(c3ccccc3)=NN2C(=O)COC(=O)/C=C/c2ccc(O)c(OC)c2)cc1 (configuration not stated),44*,-4,-35,1,46*,15,Neddyl conf=i
C[C@H]1CN([C@@H](C)CO)C(=O)c2cc(/C=C/c3ccccc3)cnc2O[C@@H]1CN(C)C(=O)c1ccccc1,·,2,·,·,·,·,
COc1ccccc1-c1ccc([C@@H]2[C@@H](CO)N3CCCCN(S(=O)(=O)c4cn(C)cn4)C[C@@H]23)cc1,·,3,·,·,·,·,
CCOC(=O)c1sc(NC(=S)NC(=O)c2ccc(OC)cc2)nc1C,-187,-5,3,1,-7,·,
Cc1ccc(C)c(S(=O)(=O)N2CCN(C(=O)/C=C/c3ccco3)CC2)c1,-14,-1,-7,10,35*,24,
Oc1ccc(C[C@H]2CNC(=S)N2CC2CCCN2C[C@H](Cc2ccc(O)cc2)N2C[C@H](Cc3ccc(O)cc3)N(CC3CCCCC3)C2=S)cc1 (some centres not stated),-26,4,-15,13,48*,47,
CN1CCN(/N=C/c2nc(-c3ccccc3Cl)n3ccccc23)CC1,7,35*,-2,2,-4,·,ARNT Alpha ctr-1=-22%
Cc1[nH][nH]c(=O)c1C(c1c(C)[nH][nH]c1=O)c1cn(Cc2cccc3ccccc23)c2ccccc12,-2,26*,-5,9,46*,67*,ARNT Alpha ctr-1=46µM*
COc1ccc(NC(=O)CSc2nc3nc(-c4cccs4)cc(C(F)(F)F)c3c(=O)[nH]2)c(OC)c1,54*,-1,-13,4,40*,60*,Neddyl conf=i
CCNC(=S)NNC(=O)c1ccncc1,-14,1,3,3,-11,·,
O=C(O)COc1ccccc1/C=N/NC(=O)c1cc(-c2ccc(Cl)cc2)nc2ccccc12,5,41*,-23,4,24*,53*,ARNT Alpha ctr-1=56µM*
CCCCC(=O)NC(c1cccc([N+](=O)[O-])c1)c1ccc2cccnc2c1O (configuration not stated),-11,61*,19,13,1,·,ARNT Alpha ctr-1=8.1µM*
O=C(CCS(=O)(=O)c1ccccc1)Nc1ccccn1,4,-9,0,2,-1,·,
N#CCC(=O)N/N=C/c1ccc(N2N=C(c3ccccc3)CC2c2ccccc2)cc1 (configuration not stated),·,-23,-20,3,49*,26,
C[C@@H]1CN([C@@H](C)CO)C(=O)c2cc(NC(=O)Cc3ccccc3)ccc2O[C@@H]1CN(C)Cc1ccc2c(c1)OCO2,·,-1,·,·,·,·,
O=C(C1CCCN(Cc2ccccc2[N+](=O)[O-])C1)N1CCCCC1 (configuration not stated),-11,-3,2,0,-4,·,
C/C=C/c1ccc2c(c1)O[C@H](CN(C)C(=O)NCCC)[C@H](C)CN([C@@H](C)CO)S2(=O)=O,·,-3,·,·,·,·,
O=C(c1cccnc1)N1C[C@H]2[C@@H](c3ccccc31)[C@@H](CO)N2Cc1ccc2c(c1)OCO2,·,-2,·,·,·,·,
CCN1[C@@H]2c3ccc(-c4cccc(OC)c4)c(=O)n3C[C@H]1[C@H](CO)[C@H]2C(=O)N(C)C,·,-5,·,·,·,·,
O=C(N/N=C/c1ccccc1Br)c1cccc(S(=O)(=O)N2CCOCC2)c1,-18,-5,0,-1,14,·,
COc1cccc(NC(=O)N2C[C@H](O)COC[C@H]3O[C@@H](CC(=O)NCCCN4CCOCC4)CC[C@@H]32)c1,·,3,·,·,·,·,
SMILES,Neddylation inh,ARNT-TACC3 inh,sPLA2-III inh,DAGLB inhibitor,NadD block,NadD conf,others
COc1ccc2c(Cl)c(C(=O)OCC(=O)c3ccc4c(c3)NC(=O)CO4)sc2c1Cl,8,2,-4,1,40*,0,
C[C@@H](NC(=O)C[C@H]1C[C@H]2c3cc(NS(C)(=O)=O)ccc3O[C@H]2[C@@H](CO)O1)c1ccccc1,·,-11,·,·,·,·,
O=C(NCC1CCCCC1)c1cc(-c2ccccc2)on1,·,·,·,·,·,·,ARNT Alpha ctr-1=4%[38 µM]
COc1cccc(CNC(=O)C[C@H]2C=C[C@@H](NC(C)=O)[C@H](CO)O2)c1,·,2,·,·,·,·,
Cc1ccc(C(=O)Nc2nc(-c3ccccn3)cs2)cc1S(=O)(=O)N1CCOCC1,-21,66*,-1,1,31*,22,ARNT Alpha ctr-1=24µM*;ARNT Alpha ctr-2=10*
COc1ccc(OC)c(S(=O)(=O)Nc2cccc(-c3ccc(N4CCCCCC4)nn3)c2)c1,-116,·,-2,3,36*,30,
